For 38 compounds, growth results are on record in PubChem BioAssay (NCI).

SMILES strings stand for the structures. Compounds without any hit were thinned out: in the full panel of roughly 83,000, 20% have a hit.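 The endpoint reported here, percent growth, reads 100 for growth as untreated, 0 for no net growth and -100 for all cells dead.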 Calls of active or inactive are those of the source. How the source made its calls: active means growth percent below 10; inactive means the rest.

In this assay the test system is A549/ATCC NSCLC. As to the kind of experiment: NCI-60 one-dose screen, 48 h (100 = growth as untreated, 0 = no growth, -100 = all killed). To be noted: 10 µM unless noted.
Take `COc1nc(Nc2cccc(C(F)(F)F)c2)nc(OC)n1`: the growth was 102% (inactive). Next, `N#Cc1ccc2nc[nH]c2c1`: 101% (inactive); `CCN(CC)c1ccc2nc3ccc(N=Nc4ccc(N(C)C)cc4)cc3[n+](-c3ccccc3)c2c1`: 3.32% (active). Next, `CC1(c2ccccc2)CO1` (stereo not drawn): 103% (inactive); `Cc1cc(Cl)cc(Cc2cc(Cl)cc(C)c2O)c1O`: 29% (inactive); `CC1(C)OC2C(CO)OC(n3ccc(=O)[nH]c3=O)C2O1` (stereo not drawn): 73.2% (inactive).

As for `Nc1ncnc(Nc2ccccc2)n1`, the growth is 104% (inactive). Regarding `CC(C)(C)NCCC(O)c1cc(C(F)(F)F)nc2c(C(F)(F)F)cccc12` (stereo not drawn), the growth is 57.5% (inactive).

As to `CN1CCCN(C(c2ccccc2)c2ccc(Cl)cc2)CC1` (stereo not drawn), the growth was 107% (inactive). Next, `CCOC(C=O)OCC`: 97.4% (inactive); `C=C1CC2(OC1=O)C(=O)N(C)c1ccc(I)cc12` (stereo not drawn): -19.3% (active). With `C=COC(=O)C(C)(C)C`, the growth is 105% (inactive).

With `O=C(OCc1ccccc1)n1nnc2ccccc21`, the growth was 102% (inactive). Next, `C/C(O)=C(/C=N/C(=S)Nc1ccccc1)C(=O)Nc1ccccc1C`: 97.3% (inactive); `CC(=O)Nc1ccc(/C=C2\SC(=S)N(/C=C(\C(C)=O)C(N)=O)C2=O)cc1`: 84.9% (inactive); `CC(C)C1CCC(C)C(O)C1` (stereo not drawn): 88.7% (inactive).

For the compound `CC1(C)CCC(C)(C)NC(=S)N1`, the growth was 108% (inactive).

Consider `Nc1ccc2ccccc2c1-c1c(N)ccc2ccccc12`, for which the growth was 19.9% (inactive). Next, `CCOC(OCC)C(=O)c1ccccc1`: 90.2% (inactive); `COc1ccc2c(c1)Nc1ccccc1S2`: 104% (inactive); `C=CC(=O)OC1CCC(C(C)(C)CC)CC1` (stereo not drawn): 109% (inactive). In the case of `CCOC(=O)c1c(C)[nH]c(C)c1C=O`, the growth was 67.3% (inactive). As for `CCC12OC(COc3ccccc3)CN1CCN2c1ccccc1` (stereo not drawn), the growth is 94.1% [100 µM] (inactive).

Consider `CCOC(=O)N[C@H]1CCc2cc(OC)c(OC)c(OC)c2-c2ccc(SC)c(=O)cc21`, for which the growth was 17.3% (inactive). As for `CCCCCCCCCCCCCCCCOc1ccccc1NC(=O)CC(C)=O`, the growth was 91.7% (inactive). `Cc1nc(C)c(C(=O)O)cc1C(=O)O`: the growth is 116% (inactive). Next, `Nc1ccn(C2CC(N)C(CO)O2)c(=O)n1` (stereo not drawn): 75.6% (inactive); `CCCNS(=O)(=O)c1ccc(Cl)cc1`: 94.5% (inactive). Next, `Clc1cccc(Cl)c1CSc1nc2ccccc2n2cccc12`: 95.4% (inactive); `Cc1cc(C(=O)c2ccccc2)cc(C)c1O`: 102% (inactive). As for `CSCCC(NC(=O)C(Cl)Cl)C(=O)O` (stereo not drawn), the growth is 80.5% (inactive). `CSCC[C@@H]1C(=O)N(C)[C@H](C(C)(C)C)N1C(=O)c1ccccc1`: the growth was 101% (inactive).

With `ON1CCCC1`, the growth is 100% (inactive). Turning to `CC(C)N(C(=O)c1ccccc1)C(C)C`, the growth was 98.8% (inactive).

Turning to `CC(=O)c1cccc(N(C)S(=O)(=O)c2ccc(C)cc2)c1`, the growth was 95.9% (inactive). Consider `O=C(Nc1c(Cl)cc(Cl)cc1Cl)ON=C1CCCCC1`, for which the growth was 99.2% (inactive). Next, `CCCCCCCCCCC(=O)CCCCCCCCCC`: 98.4% (inactive); `Cc1c(-c2ccc(C3CCCCC3)cc2)nc2ccc(F)cc2c1C(=O)O`: 21.3% (inactive).
